Among the test systems are NCI-H23 lung; NCI-H226 lung; NCI-H322M lung; HOP-62 NSCLC; NCI-H460 lung; A549/ATCC NSCLC; 786-0 renal; COLO 205 colon; NCI-H522 lung; HOP-92 NSCLC.
Common to all, as to experiment: NCI-60 one-dose screen, 48 h (100 = growth as untreated, 0 = no growth, -100 = all killed)
Settings in all cases: 10 µM unless noted

About 83,000 compounds went through this panel and 20% of them were active in at least one assay; those are over-represented in the sample as a whole.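 Plates (96-well) were seeded with cells, treated with compound at one concentration, and incubated for 48 hours before percent growth was determined.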 Values without a mark were called inactive. The source made the active and inactive calls. Rule for the calls: active = growth percent below 10; inactive = the rest.

`N#Cc1ccc(Cl)cc1`: the growth is 111% with NCI-H23 lung; 109% with NCI-H226 lung; 119% in the assay with NCI-H322M lung; 105% in the assay on HOP-62 NSCLC; 122% in the assay with NCI-H460 lung; 103% in the assay with A549/ATCC NSCLC. The figures for the growth in the assay on 786-0 renal and in the assay with COLO 205 colon were 108% and 117%, respectively.

Turning to `Cc1ccc(C(=O)O[C@H](C(=O)O)[C@H](OC(=O)c2ccc(C)cc2)C(=O)O)cc1`, the growth in the assay on NCI-H23 lung is 102%; in the assay with NCI-H226 lung, 104%; in the assay on NCI-H322M lung, 104%; in the assay with HOP-62 NSCLC, 110%; in the assay with NCI-H460 lung, 115%; with NCI-H522 lung, 119%. The growth in the assay on A549/ATCC NSCLC is 103%; in the assay with 786-0 renal, 101%.

Turning to `C=CC1CN2CCC1CC2C(O)c1ccnc2ccccc12` (centres undefined), the growth is 24.4% with NCI-H23 lung; 112% in the assay with NCI-H226 lung; 145% in the assay on NCI-H322M lung; 121% with HOP-62 NSCLC; 118% in the assay on NCI-H460 lung; 24.2% with NCI-H522 lung. Moreover, the growth with 786-0 renal is 108%; in the assay with COLO 205 colon, 104%.

Take `O=c1c2ccccc2nc(-c2ccccc2Cl)n1-c1nnc(C(F)(F)F)s1`: the growth is -0.336% (active) with NCI-H23 lung; 42.9% in the assay with NCI-H226 lung; 17.6% in the assay with NCI-H322M lung; 58.7% in the assay on HOP-62 NSCLC; 24.7% in the assay with NCI-H460 lung; -23.4% (active) in the assay on NCI-H522 lung. The results for the growth with A549/ATCC NSCLC, in the assay with 786-0 renal and with COLO 205 colon were 37.3%, 22.4% and 43.6%, respectively.

For `CC[C@@H](C)C(=O)O[C@H]1[C@H](O)[C@H]2[C@@H](CN3C[C@@H](C)CC[C@H]3[C@@]2(C)O)[C@@H]2C[C@]34O[C@]5(O)[C@@H](OC(=O)[C@@](C)(O)CC)CC[C@@]3(C)[C@@H]5[C@@H](OC(C)=O)[C@@H](OC(C)=O)[C@H]4[C@@]21O`, the growth is 99.1% in the assay with NCI-H23 lung; 81.2% with NCI-H226 lung; 106% in the assay on NCI-H322M lung; 111% in the assay on NCI-H460 lung; 90% in the assay on HOP-92 NSCLC; 100% in the assay with NCI-H522 lung. The growth in the assay with A549/ATCC NSCLC was 70.5%; in the assay on 786-0 renal it was 101%.

As to `O=C(O)C(Br)CBr` (centres undefined), the growth is 99.2% with NCI-H23 lung; 103% in the assay on NCI-H226 lung; 92.5% in the assay with NCI-H322M lung; 101% in the assay with HOP-62 NSCLC; 102% in the assay with NCI-H460 lung; 75.9% in the assay on NCI-H522 lung. The growth with A549/ATCC NSCLC is 97.6%; in the assay on 786-0 renal, 96.4%; in the assay with COLO 205 colon, 111%.

For `CC[C@H](C)[C@H](NC(=O)[C@H]1CCCCN1C)C(=O)N(C)[C@H](C[C@@H](OC(C)=O)c1nc(C(=O)NC23C4C5C2C2C3C4C52C(=O)OC)cs1)C(C)C` (some centres undefined), the growth with NCI-H23 lung was 18.6%; in the assay on NCI-H226 lung, 14.3%; in the assay with NCI-H322M lung it was 48.3%; in the assay on HOP-62 NSCLC it was 21.5%; in the assay with NCI-H460 lung, 12.6%; in the assay with HOP-92 NSCLC it was -1.14% (active). The growth in the assay with A549/ATCC NSCLC is 7.26% (active); in the assay with 786-0 renal, 13.7%; in the assay on COLO 205 colon it was -42.8% (active).

On to `O=C=Nc1ccc(Br)cc1`, for which the growth in the assay with NCI-H23 lung is 101%; in the assay with NCI-H226 lung, 98.8%; in the assay on NCI-H322M lung, 100%; in the assay with HOP-62 NSCLC it was 119%; in the assay with NCI-H460 lung it was 103%; in the assay on NCI-H522 lung, 100%. Besides, the growth in the assay with A549/ATCC NSCLC is 113%; in the assay with 786-0 renal, 95.5%; in the assay with COLO 205 colon, 111%.

For the compound `CCCCOC(N)=O`, the growth was 100% in the assay on NCI-H23 lung; 103% with NCI-H226 lung; 102% with NCI-H322M lung; 105% in the assay with HOP-62 NSCLC; 106% in the assay on NCI-H460 lung; 106% in the assay with NCI-H522 lung. Further, the values for the growth in the assay on A549/ATCC NSCLC, in the assay on 786-0 renal and in the assay with COLO 205 colon were 109%, 104% and 108%, respectively.

Take `Oc1ccccc1C=NCCN=Cc1ccccc1O`: the growth with NCI-H23 lung was 99.8%; in the assay on NCI-H226 lung, 99.5%; with NCI-H322M lung it was 97.5%; with HOP-62 NSCLC it was 96.9%; in the assay with NCI-H460 lung it was 107%; in the assay with HOP-92 NSCLC it was 99.6%. For the same compound, the growth was 98.7% with A549/ATCC NSCLC, 106% in the assay with 786-0 renal and 118% in the assay with COLO 205 colon.

On to `CN(C)c1ccc(C=C2C(=O)NC(=O)NC2=O)cc1`, for which the growth with NCI-H23 lung was 70.8%; with NCI-H226 lung it was 97.6%; in the assay with NCI-H322M lung, 123%; in the assay on HOP-62 NSCLC it was 110%; in the assay on NCI-H460 lung, 102%; with HOP-92 NSCLC, 86.8%. The figures for the growth with A549/ATCC NSCLC, in the assay with 786-0 renal and in the assay with COLO 205 colon were 92.6%, 109% and 107%, respectively.

In the case of `O=C(O)c1cc([N+](=O)[O-])cc([N+](=O)[O-])c1`, the growth was 107% with NCI-H23 lung; 97% in the assay on NCI-H226 lung; 105% in the assay with NCI-H322M lung; 85.6% in the assay on HOP-62 NSCLC; 106% in the assay with NCI-H460 lung; 88.2% in the assay on HOP-92 NSCLC. Moreover, the growth in the assay with A549/ATCC NSCLC is 79.6%; in the assay with 786-0 renal, 97.9%; with COLO 205 colon, 118%.

On to `CNC(=O)Oc1ccc(Cl)cc1SSc1cc(Cl)ccc1OC(=O)NC`, for which the growth in the assay on NCI-H23 lung was 65.4%; in the assay on NCI-H226 lung it was 102%; in the assay on NCI-H322M lung, 103%; with NCI-H460 lung, 60.1%; in the assay with HOP-92 NSCLC it was 42.7%; in the assay on NCI-H522 lung, 51.2%. The growth in the assay with A549/ATCC NSCLC was 103%; with 786-0 renal, 110%.

Consider `OCCN=Cc1c[nH]c2ccccc12`, for which the growth is 91.6% with NCI-H23 lung; 83.5% with NCI-H226 lung; 102% in the assay with NCI-H322M lung; 85.1% in the assay with HOP-62 NSCLC; 103% in the assay on NCI-H460 lung; 95.2% in the assay with NCI-H522 lung. The growth is 95.2% in the assay on A549/ATCC NSCLC, 95.7% in the assay with 786-0 renal and 112% in the assay on COLO 205 colon.

Consider `O=C(O)CNCP(=O)(O)O`, for which the growth is 107% in the assay with NCI-H23 lung; 103% in the assay with NCI-H226 lung; 106% in the assay with NCI-H322M lung; 109% with HOP-62 NSCLC; 119% in the assay on NCI-H460 lung; 102% in the assay with A549/ATCC NSCLC. Further, the figures for the growth in the assay on 786-0 renal and with COLO 205 colon were 106% and 119%, respectively.

(Values after PubChem BioAssay (NCI).)
